# According to PubChem BioAssay (NCATS):
# Results filed as inconclusive are left out. A call without a number means that no potency is given here. Activity calls are given as the source filed them. The call rests on the fitted dose curve; in most records, active means well fitted inhibition curve with a large enough effect; inconclusive means small, poorly fitted or top-dose-only effect; inactive means flat fitted curve, though single readings scatter. Where a SMILES comes first, the peptide text is derived from it. [ ]: non-standard residue; d: D form. pGlu = O=C1CC[C@@H](C(=O)O)N1; Thz = O=C(O)[C@@H]1CSCN1
# Tested on: CP269
# Assay: qHTS profiling for inhibitors of Plasmodium falciparum proliferation (AID 504749); further: nearly all actives have a fitted effect of over 60% in size
# Details: P. falciparum in erythrocytes, SYBR Green DNA, 72 h; series mostly up to 28.7 µM
# Method in brief: (§1)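 SYBR Green fluorescence of parasite DNA, read after lysis and overnight dark incubation, measured growth over 72 h in erythrocyte culture at 0.3% parasitemia and 2.5% hematocrit. Data normalised to DMSO and 0.29 uM artemisinin, with plate-drift correction.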
# Potency means the concentration at half of the fitted maximal effect.
row,Structure (SMILES),Potency
1,O=C1CC[C@@H](C(=O)N2CSC[C@H]2C(=O)O)N1 ([pGlu]-[Thz]-OH),inactive
2,Cc1c(Nc2ncccc2C(=O)O)cccc1C(F)(F)F,inactive
3,O=C(O)c1ccccc1Nc1cccc(C(F)(F)F)c1,inactive
4,CC(C(=O)O)c1ccc2c(c1)[nH]c1ccc(Cl)cc12 (stereo not drawn),inactive
5,CC1(C)C[C@@H]1C(=O)N/C(=C\CCCCSC[C@H](N)C(=O)O)C(=O)O,inactive
6,Cc1cc(O)c2ccccc2c1O,inactive
7,Nc1ccc(C(=O)O)c(O)c1,inactive
8,C=C(Nc1ccc(OCC)cc1)Nc1ccc(OCC)cc1,inactive
9,CCCCC[C@H](O)/C=C/[C@@H]1[C@@H](C/C=C\CCCC(=O)O)[C@@H](O)C[C@H]1O,inactive
10,[O-][n+]1ccccc1SSc1cccc[n+]1[O-],1070 nM (active)
11,CCCCCCCCCCCCCCCC(=O)OC(C)C,inactive
12,Clc1ccccc1-c1nc(-c2ccncc2)no1,inactive
13,CN1[C@@H]2CC[C@H]1CC(OC(=O)C(CO)c1ccccc1)C2 (stereo partly drawn),inactive
14,COc1ccc(-c2cc(=S)ss2)cc1,inactive
15,O=C(O)[C@H](CC(=O)N1C[C@H]2CCCC[C@H]2C1)Cc1ccccc1,inactive
16,Cc1ccccc1CNc1ncnc2c1ncn2C1OC(CO)C(O)C1O (stereo not drawn),inactive
17,C#C[C@]1(O)CC[C@H]2[C@@H]3CCc4cc(O)ccc4[C@H]3CC[C@@]21C,inactive

row,Structure (SMILES),Potency
1,COc1cc(/C=C/C(=O)N2CCN(CC(=O)N3CCCC3)CC2)cc(OC)c1OC,inactive
2,Cc1ccc(O)c(-n2nc3ccccc3n2)c1,inactive
3,O=C(O)COc1ccc(C(=O)c2cccs2)c(Cl)c1Cl,inactive
4,Cc1ccc(C(=O)c2ccc(CC(=O)O)n2C)cc1,inactive
5,CCCOC(=O)c1ccc(O)cc1,inactive
6,C=CC(N)CCC(=O)O (stereo not drawn),inactive
7,C=CCCCCCCCCC(=O)O,inactive
8,COc1ccc(/C=C/C(=O)Nc2ccccc2C(=O)O)cc1OC,inactive
9,O=C(OCc1ccccc1)c1ccccc1,inactive
10,c1ccc2sc(SN3CCOCC3)nc2c1,inactive
11,CCCCCCCCCCCCCCCCCC(=O)O,inactive
12,COc1cc2c3cc1Oc1cc(ccc1O)C[C@@H]1c4c(cc(OC)c(O)c4Oc4ccc(cc4)C[C@@H]3N(C)CC2)CC[N+]1(C)C,inactive
13,O=C(Nc1ccc(C(=O)O)c(O)c1)c1ccccc1,inactive
14,C=CCN1C(=O)C(CC(C)C)NC1=S (stereo not drawn),inactive
15,CC1(C)S[C@@H]2[C@H](NC(=O)[C@H](NC(=O)N3CCN(S(C)(=O)=O)C3=O)c3ccccc3)C(=O)N2[C@H]1C(=O)O,inactive
16,O=C(O)Cc1ccc(-c2ccccc2)cc1,inactive
17,CCOC(=O)c1ccccc1O,inactive

# Tested on: CP286
# Assay: as above
# Details: P. falciparum in erythrocytes, SYBR Green DNA, 72 h; series mostly up to 28.7 µM
# Method in brief: as §1
row,Structure (SMILES),Potency
1,O=C1CC[C@@H](C(=O)N2CSC[C@H]2C(=O)O)N1 ([pGlu]-[Thz]-OH),inactive
2,Cc1c(Nc2ncccc2C(=O)O)cccc1C(F)(F)F,inactive
3,O=C(O)c1ccccc1Nc1cccc(C(F)(F)F)c1,inactive
4,CC(C(=O)O)c1ccc2c(c1)[nH]c1ccc(Cl)cc12 (stereo not drawn),inactive
5,CC1(C)C[C@@H]1C(=O)N/C(=C\CCCCSC[C@H](N)C(=O)O)C(=O)O,inactive
6,Cc1cc(O)c2ccccc2c1O,inactive
7,Nc1ccc(C(=O)O)c(O)c1,inactive
8,C=C(Nc1ccc(OCC)cc1)Nc1ccc(OCC)cc1,inactive
9,CCCCC[C@H](O)/C=C/[C@@H]1[C@@H](C/C=C\CCCC(=O)O)[C@@H](O)C[C@H]1O,inactive
10,[O-][n+]1ccccc1SSc1cccc[n+]1[O-],891 nM (active)
11,CCCCCCCCCCCCCCCC(=O)OC(C)C,inactive
12,Clc1ccccc1-c1nc(-c2ccncc2)no1,inactive
13,CN1[C@@H]2CC[C@H]1CC(OC(=O)C(CO)c1ccccc1)C2 (stereo partly drawn),inactive
14,COc1ccc(-c2cc(=S)ss2)cc1,inactive
15,O=C(O)[C@H](CC(=O)N1C[C@H]2CCCC[C@H]2C1)Cc1ccccc1,inactive
16,Cc1ccccc1CNc1ncnc2c1ncn2C1OC(CO)C(O)C1O (stereo not drawn),inactive
17,C#C[C@]1(O)CC[C@H]2[C@@H]3CCc4cc(O)ccc4[C@H]3CC[C@@]21C,inactive

row,Structure (SMILES),Potency
1,COc1cc(/C=C/C(=O)N2CCN(CC(=O)N3CCCC3)CC2)cc(OC)c1OC,inactive
2,Cc1ccc(O)c(-n2nc3ccccc3n2)c1,inactive
3,O=C(O)COc1ccc(C(=O)c2cccs2)c(Cl)c1Cl,inactive
4,Cc1ccc(C(=O)c2ccc(CC(=O)O)n2C)cc1,inactive
5,CCCOC(=O)c1ccc(O)cc1,inactive
6,C=CC(N)CCC(=O)O (stereo not drawn),inactive
7,C=CCCCCCCCCC(=O)O,inactive
8,COc1ccc(/C=C/C(=O)Nc2ccccc2C(=O)O)cc1OC,inactive
9,O=C(OCc1ccccc1)c1ccccc1,inactive
10,c1ccc2sc(SN3CCOCC3)nc2c1,inactive
11,CCCCCCCCCCCCCCCCCC(=O)O,inactive
12,COc1cc2c3cc1Oc1cc(ccc1O)C[C@@H]1c4c(cc(OC)c(O)c4Oc4ccc(cc4)C[C@@H]3N(C)CC2)CC[N+]1(C)C,inactive
13,O=C(Nc1ccc(C(=O)O)c(O)c1)c1ccccc1,inactive
14,C=CCN1C(=O)C(CC(C)C)NC1=S (stereo not drawn),inactive
15,CC1(C)S[C@@H]2[C@H](NC(=O)[C@H](NC(=O)N3CCN(S(C)(=O)=O)C3=O)c3ccccc3)C(=O)N2[C@H]1C(=O)O,inactive
16,O=C(O)Cc1ccc(-c2ccccc2)cc1,inactive
17,CCOC(=O)c1ccccc1O,inactive
